In PubChem BioAssay (NCI):
Compounds without any hit were thinned out: in the full panel of roughly 79,000, 15% have a hit. A number with no mark means an inactive call. Active and inactive are the calls of the source. Rule as the data show it: active = growth inhibition above about 70%; inactive = the rest.

Assay: NCI Yeast Anticancer Drug Screen. Data for the sgs1 strain (AID 173);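 also: 0% = growth of vehicle-only control cultures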
Details: S. cerevisiae sgs1 mutant, stronger effect = higher value
Protocol: Growth inhibition of yeast strains with defined genetic alterations is measured as a screen for potential anti-cancer activity. Selected strains with alterations in DNA damage repair or cell cycle control were exposed to compounds and growth inhibition was measured relative to vehicle treated controls. The strain used in this assay is sgs1

Compound	growth inhibition (at 1.2 µM)	growth inhibition (at 3.7 µM)	growth inhibition (at 11.0 µM)	growth inhibition (at 33.0 µM)	growth inhibition (at 100.0 µM)
CCCN=Cc1cc(Cc2ccc(O)c(C=NCCC)c2)ccc1O	58%	89% (active)	98% (active)	98% (active)	97% (active)
O=C(/C(=C/c1ccc(O)cc1)c1ccccc1)c1ccccc1	-18%	-13%	16%	98% (active)	93% (active)
COc1ccc2nc3cccc([N+](=O)[O-])c3c(NCCNCCO)c2c1	80% (active)	89% (active)	93% (active)	95% (active)	95% (active)
CCC(=O)C1=C(O)c2cc(OC)ccc2CC1C(=O)OC (stereo not given)	-1%	-1%	4%	18%	37%
Cc1nc2sc3c(c2c(=O)o1)CCCC3	-2%	-4%	-2%	1%	2%
CC1=CC(=O)C=CC1=Nc1cc(Cl)c(O)c(Cl)c1	-50%	-42%	-17%	43%	89% (active)
O=CC1(F)CC1(c1ccccc1)c1ccccc1 (stereo not given)	-2%	-1%	3%	22%	98% (active)
Fc1ccc(Nc2ccc3ccccc3c2)cc1	-2%	0%	2%	63%	95% (active)
